Measurements: article PMC4336329 (PLoS ONE, 2015)
The whole screen tested about 310,000 compounds, of which about 14,000 (4.5%) showed an effect of 50% or more. Effects have a minus sign here. Many of the other results were omitted from the sample, so strong results are more common in it than they were.

What follows are molecules tested against human ether-à-go-go-related gene (hERG) potassium channel (human, UniProt Q12809) (assay: primary screen, population patch clamp on CHO cells stably expressing hERG; higher = less effect of the substance).
human ether-à-go-go-related gene (hERG) potassium channel, sequence (Q12809 whole entry, looked up): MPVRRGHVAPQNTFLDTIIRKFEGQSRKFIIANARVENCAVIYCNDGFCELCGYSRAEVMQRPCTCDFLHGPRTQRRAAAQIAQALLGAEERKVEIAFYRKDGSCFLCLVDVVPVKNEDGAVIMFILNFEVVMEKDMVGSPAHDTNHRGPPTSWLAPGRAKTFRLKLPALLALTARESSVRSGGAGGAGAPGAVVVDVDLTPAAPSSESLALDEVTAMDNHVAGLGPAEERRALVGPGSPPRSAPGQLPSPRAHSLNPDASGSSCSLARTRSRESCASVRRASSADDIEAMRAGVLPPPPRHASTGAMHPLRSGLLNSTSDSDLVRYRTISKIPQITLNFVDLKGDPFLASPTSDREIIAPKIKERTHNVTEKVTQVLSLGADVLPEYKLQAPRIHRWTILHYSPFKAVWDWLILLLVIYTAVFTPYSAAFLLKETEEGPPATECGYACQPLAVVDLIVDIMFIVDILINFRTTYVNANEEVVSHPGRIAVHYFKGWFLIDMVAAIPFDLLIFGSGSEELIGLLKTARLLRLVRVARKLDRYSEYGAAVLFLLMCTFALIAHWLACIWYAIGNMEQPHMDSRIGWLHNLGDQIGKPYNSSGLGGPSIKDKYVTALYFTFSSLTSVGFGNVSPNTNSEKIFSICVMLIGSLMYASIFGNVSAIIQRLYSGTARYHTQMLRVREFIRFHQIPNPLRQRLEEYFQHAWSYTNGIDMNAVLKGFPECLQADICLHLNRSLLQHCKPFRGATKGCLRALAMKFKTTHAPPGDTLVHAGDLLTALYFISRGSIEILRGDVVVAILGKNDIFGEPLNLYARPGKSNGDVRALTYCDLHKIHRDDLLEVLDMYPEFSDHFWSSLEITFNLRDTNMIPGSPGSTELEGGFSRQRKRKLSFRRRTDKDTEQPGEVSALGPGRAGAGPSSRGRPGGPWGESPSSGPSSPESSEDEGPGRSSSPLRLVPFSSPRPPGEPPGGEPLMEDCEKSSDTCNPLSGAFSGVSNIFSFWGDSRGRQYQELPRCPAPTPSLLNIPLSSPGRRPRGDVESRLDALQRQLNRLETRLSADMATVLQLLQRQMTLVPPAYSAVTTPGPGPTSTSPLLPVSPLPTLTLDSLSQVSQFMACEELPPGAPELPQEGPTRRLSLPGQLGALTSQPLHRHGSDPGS
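Note: peak tail current of the secondary pulse compared with the same well before compound.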

Compound | hERG current change (%, negative = inhibition) at 10uM [%]
O=C(NC1CCCN(Cc2ccc(Cl)cc2)C1)c1cccc(F)c1 (centres unmarked) | -61.3
Cc1ccc(C(C(=O)NC(C)(C)C)N(C(=O)c2csnn2)c2ccccc2F)o1 (centres unmarked) | -9.84
Cn1ccc(C(=O)NC(=S)N2CCSCC2)n1 | 9.2
CC(C)CSC1=NSC2=NC(=O)/C(=C\c3cccs3)C(=N)N12 | 20.2
O=C(/C=C/c1ccc(F)cc1)Nc1ccc(S(=O)(=O)N2CCOCC2)cc1 | 9
COc1ccc(-c2nc(CS(=O)CC(=O)NCc3cccnc3)c(C)o2)cc1OC (centres unmarked) | -2.9
O=[N+]([O-])c1cc([N+](=O)[O-])c(Oc2c(F)ccc(F)c2F)cc1NN1CCCCC1 | 19.8
Cc1ccc(C)c(Nc2ccc(C(=O)NCCc3ccccc3)cn2)c1 | -20.9
COC(=O)c1cc(C(=O)N2CCOCC2)cc([N+](=O)[O-])c1 | 21.7
Cc1nc(NC(=O)C2CCCCC2C(=O)O)sc1C (centres unmarked) | 12
Cc1ccc(N2C(=O)SC(Cc3ccccc3)C2=O)cc1 (centres unmarked) | 13.7
COc1ccc(C2N(C(=O)CN3CCCC3)CCCN2S(=O)(=O)c2ccccc2)cc1 (centres unmarked) | -15.8
CCOc1ccc(N2C(=O)CC(N)C2=O)cc1 (centres unmarked) | 1.65
CCn1cc(S(=O)(=O)N2CCCC2)cn1 | 8.1
COCCCNC(=O)CN(c1ccc(Cl)c(Cl)c1)S(C)(=O)=O | -10.9
O=C(N1CCCCC1)N1CCN(S(=O)(=O)c2cccc([N+](=O)[O-])c2)CC1 | -15.8
O=C(c1ccc(S(=O)(=O)N2CCCCCC2)cc1)N1CCN(Cc2ccccc2)CC1 | -19.5
COc1ccc(C(=O)Nc2ccc(-c3nnn(CC(=O)N4CCN(C(=O)c5ccco5)CC4)n3)cc2)cc1 | 7.09
COc1ccc(C(=O)c2c3ccc(C(F)(F)F)cc3[n+]([O-])n2CCC[NH3+])cc1.[Cl-] | -73.3
C/C=C/C(=O)N1CC2(CC(c3cccc(NC(=O)COc4ccc(Cl)cc4)c3)=NO2)C[C@@H]1C(N)=O (some centres unmarked) | -41.4
C=CCn1c(Cc2ccccc2)nc2c(cnn2-c2ccccc2)c1=O | -34.8
CCOc1cc(C(=S)N2CCCCC2)ccc1OCC(=O)NCc1ccccc1 | -31.2
COc1ccc(Cn2nnnc2C(c2cc3cccc(C)c3[nH]c2=O)N2CCN(C)CC2)cc1 (centres unmarked) | 29.6

Compound | hERG current change (%, negative = inhibition) at 10uM [%]
c1coc(CNc2nc3ccccc3n2CCN2CCOCC2)c1 | -33.2
C=CCNC(=O)CCCOc1cc(C)ccc1C | -9.84
COCCn1nc2cc(C(=O)NCc3cc(C(F)(F)F)cc(C(F)(F)F)c3)ccc2c1OC | 21.8
CCCn1c(SCC(=O)Nc2cccc(C(=O)OC)c2)nnc1-c1cccnc1 | -42
CC1CCN(CCNC(=O)C2CCCN(c3ncnc4c3nc3n4CCCCC3)C2)CC1 (centres unmarked) | 12.5
CC(Cc1ccccc1)[n+]1cc(/N=C(\[O-])Nc2ccccc2)on1 (centres unmarked) | -17.4
CCCCNC(=O)c1cc2c(=O)n3cccc(C)c3nc2s1 | 7.96
COc1ccc(/C(O)=C2/C(=O)C(=O)N(c3ccccn3)C2c2ccc(F)cc2)cc1 (centres unmarked) | 35.2
CCN1CCN(CCCNC(=O)Cn2nc(C)n3nc(-c4ccccc4)cc3c2=O)CC1 | -11.1
COc1cc(/C=C(\C#N)c2nc3ccccc3[nH]2)cc(Br)c1OCc1ccccc1 | 0.571
N#CC(C#N)=Cc1ccc(N2CCOCC2)cc1 | -10.7
CCN(CC)c1ccc(NC(=O)CCNS(=O)(=O)c2ccc3c(c2)CCC(=O)N3)c(C)c1 | 5.77
Cc1cc(CN(C)C(=O)c2ccc(OC3CCN(CCc4ccccc4)CC3)cc2)on1 | -74.1
CN(C)S(=O)(=O)c1ccc(C(=O)Nc2nnc(-c3cccs3)o2)cc1 | 31.7
Cc1ccc(NS(=O)(=O)c2ccc(CCC(=O)NCCCOC(C)C)cc2)cc1 | 4.27
Cc1ccc(N2CC(C(=O)NCc3n[nH]c(=O)c4ccccc34)CC2=O)cc1C (centres unmarked) | -13.5
COc1ccc(NC(=O)C2CCCN(c3nccc(C)n3)C2)cc1 (centres unmarked) | -3.13
CC(Oc1cccc(Cl)c1)C(=O)Nc1cc(S(=O)(=O)N2CCOCC2)ccc1N1CCCC1 (centres unmarked) | -24.8
COc1ccc(CCNC(=O)Cn2cccc2C(=O)c2ccccc2C)cc1OC | -16.3
Cc1ccc2[nH]c(=O)c(CN(Cc3ccco3)C(=O)c3ccncc3)cc2c1 | -43.4
Cc1cccc(C)c1OCc1cc(C(=O)N2CCN(c3ccccc3)CC2C)no1 (centres unmarked) | 7.3
Cc1ccc(S(=O)(=O)NCCCNc2ccc([N+](=O)[O-])cc2)cc1 | -65.2
CC(=O)c1ccn(S(=O)(=O)c2ccc(Cl)cc2)c1 | 6.57

Compound | hERG current change (%, negative = inhibition) at 10uM [%]
NC(N)=N/N=C/c1ccc(OS(=O)(=O)c2ccccc2)cc1 | -55.6
COc1cc(C(=O)Nc2ccc3c(c2)OCCO3)ccc1OC(F)F | -5.02
COc1ccc(OC)c(NC(=O)c2ccc(CN3CCc4ccccc4C3)cc2)c1 | 3.78
Cc1ccc2oc(C(=O)Nc3cc(C)on3)c(C)c2c1 | -1.98
CSc1ccc(CN(C)C(=O)c2cccc(S(=O)(=O)N3CCN(Cc4ccccc4)CC3)c2)cc1 | -1.76
Cc1ccc2c(c1)cc(CN(Cc1ccc3c(c1)OCO3)C(=O)c1cnccn1)c1nnnn12 | -45.7
Cc1ccc(NC(=O)OCCNC(=O)c2ccncc2)cc1 | 8.86
CCN1CCN(c2nc3sc4c(c3c(=O)n2-c2ccc(OC)cc2)CCCCC4)CC1 | -60.3
CCCCNc1cc(C)nc(NCc2ccccc2)n1 | -59
Cc1cc(Br)ccc1NC(=O)CNC(=O)CSc1n[nH]c(N)n1 | 18.5
C=CCNc1nc(NCc2ccccc2)c(C#N)c2c1CN(C)CC2 | -68.1
Cc1ccc(NC(=S)N(CCCN2CCCC2)Cc2cccn2Cc2ccc(Cl)cc2)cc1Cl | 6.99
Cc1ccc(S(=O)(=O)N2c3ccccc3CC2C)cc1 (centres unmarked) | 13.4
Cn1c(=O)cc(SCC(=O)NCc2ccc(F)cc2)c2ccccc21 | -17.4
O=C(CN1C(=O)/C(=C/c2ccco2)SC1=S)Nc1ccc(O)c(C(=O)O)c1 | 25.2
Cc1cc(C(=O)N2CC=C(c3ccccc3)CC2)c2ccccc2n1 | -52.9
O=S(N1CCc2ccccc21)C12CC3CC(CC(C3)C1)C2 (centres unmarked) | -6.09
CCOC(=O)CN/C=C(\C#N)c1ccccc1 | 16.2
O=c1[nH]c(CSc2nnc(-c3ccncc3)n2Cc2ccco2)nc2ccccc12 | -58.2
CC(C)Oc1ccc(C(=O)NN2C(=O)NC3(CCCCC3)C2=O)cc1 | 1.38
Cc1nn(Cc2ccccc2)c(C)c1C(=O)N1CCN(CC(=O)Nc2ccccc2Cl)CC1 | -50.3
CN(C)CCCNC1=CC(=O)CC(c2ccccc2)C1 (centres unmarked) | 3.58
COc1cccc(C(=O)N2CCN(C3CCC(c4ccccc4)CC3)CC2)c1OC.O=C(O)C(=O)O (centres unmarked) | -10.1

Compound | hERG current change (%, negative = inhibition) at 10uM [%]
Cc1ccc(NC(=O)C2CSC3(C)CCC(=O)N23)cc1S(=O)(=O)N1CCCCCC1 (centres unmarked) | -55.4
CCOC(=O)NC(=O)CSc1nc2ccc(C)cc2[nH]1 | 8.02
COc1ccc(C[C@H]2CN3C(=NC[C@@H]3C(C)C)N2CCNC(=O)CCC2CCCCC2)cc1 | -80.4
CCN(CC)CCNC(=O)Cn1c(C)cc2ccccc2c1=O | 1.83
CC(C)=CCN1CCN(Cc2cc(F)ccc2-n2nc(C)cc2C)CC1CCO (centres unmarked) | -25
Brc1ccccc1OCCOc1cccc2cccnc12 | 14.1
CCN1CCN(c2ccc(S(=O)(=O)N3CCCCC3)cc2NC(=O)Cc2ccc(OC)cc2)CC1 | -60.1
Cc1cc(OCC(=O)N2C[C@H]3C[C@@H](C2)c2cccc(=O)n2C3)c2c(C)c(C)c(=O)oc2c1 | 0.123
CCN(CC)CCCNC(=O)c1ccc(OCC(=O)Nc2ccccc2C(F)(F)F)c(OC)c1 | -70.5
COc1ccc(Nc2nc(N)nc(CSC(=S)N3CCN(c4ccccc4)CC3)n2)cc1 | 14.1
CN(CCCC(=O)Nc1ccc(OC(F)F)cc1)S(=O)(=O)c1ccc(F)cc1 | -71.3
O=C(NCCc1ccccc1)C1CCC(Cn2c(=O)c3ccccc3n(Cc3cccnc3)c2=O)CC1 (centres unmarked) | -37.3
CSc1ncc(CN2CCc3c([nH]c4ccccc34)C2c2cccc(C)n2)cn1 (centres unmarked) | -13.8
Cc1ccc(COc2ccsc2C(=O)NNC(N)=S)cc1 | 19.9
Cc1ccc(N2CCN(C3=NC(=O)C(Cc4ccccc4)S3)CC2)cc1 (centres unmarked) | -40.1
Cc1ccc(S(=O)(=O)N/N=C\c2ccc(Cl)c([N+](=O)[O-])c2)cc1 | 18.4
Cc1ccc(S(=O)(=O)N2CCOCC2)cc1NC(=O)COC(=O)CCn1c(C)csc1=O | 2.85
CCc1ccc(OCC(=O)N(CC)CC)cc1 | -55
O=C(Nc1ccccc1F)C1(c2ccccc2)CC1(Cl)Cl (centres unmarked) | -70
O=S(=O)(Cc1ccccc1Cl)NCc1ccccc1 | 7.02
